Source: PubChem (National Center for Advancing Translational Sciences (NCATS))
In the library only some 7.4% were active in any assay of this set; here they are far more common.
Rab9 promoter act – activators of Rab9 promoter; Huh7 Rab9 promoter-luciferase reporter, luminescence, 24 h; Potency, µM (doses to about 9.22 µM), inactives show at the highest dose activation, negative = inhibition, usual class: activators; hit rate 2.8% among 320,000; AID 485297; also: % of control where 0% means no effect; nearly all actives have a fitted effect of over 60% in size
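Stable Rab9-luc Huh7, 1500 cells/well, 2 h settle; cmpd in DMSO, 24 h, 37 °C/5% CO2; luciferase reagent 10 min RT; luminescence.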
FLuc modulator – inhibits or activates purified firefly luciferase, miR-21 counter-screen | P08659 | purified FLuc, Km substrates, luminescence inhibition | Potency, µM (highest dose often 57.5 µM), inactives show at the highest dose activity change, negative = inhibition, most hits filed as inhibitors | hit rate 6.9% among 360,000;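 also: plate controls were vehicle for no effect and reference inhibitor for full effect; nearly all actives have a fitted effect of over 55% in size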
Target sequence (P08659 whole entry, looked up): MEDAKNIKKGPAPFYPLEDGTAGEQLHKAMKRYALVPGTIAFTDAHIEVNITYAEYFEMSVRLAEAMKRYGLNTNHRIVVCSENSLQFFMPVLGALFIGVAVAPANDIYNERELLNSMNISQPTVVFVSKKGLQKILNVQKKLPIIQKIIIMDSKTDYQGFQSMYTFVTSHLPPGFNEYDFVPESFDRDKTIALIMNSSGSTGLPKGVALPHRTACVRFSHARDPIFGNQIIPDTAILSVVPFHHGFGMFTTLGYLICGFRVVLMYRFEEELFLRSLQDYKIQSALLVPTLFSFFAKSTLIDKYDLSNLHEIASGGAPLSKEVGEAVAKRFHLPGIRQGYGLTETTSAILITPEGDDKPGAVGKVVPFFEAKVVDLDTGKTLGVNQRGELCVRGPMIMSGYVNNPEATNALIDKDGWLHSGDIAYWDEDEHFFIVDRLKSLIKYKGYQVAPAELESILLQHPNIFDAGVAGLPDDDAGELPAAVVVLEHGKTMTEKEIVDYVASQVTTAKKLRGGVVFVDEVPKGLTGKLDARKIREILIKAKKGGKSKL
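Purified P. pyralis luciferase, 10 nM final, with Km-level 10 uM D-luciferin and 10 uM ATP in 50 mM Tris acetate pH 7.5, 10 mM Mg acetate, 0.01% Tween-20, 0.05% BSA; 6-point qHTS titration about 60 µM downward; luminescence read.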
KinaseGlo FLuc – counter-screen: inhibitors of Kinase-Glo firefly luciferase; Q27757; Kinase-Glo luciferase, ATP luminescence, 8 min; Potency, µM (doses to about 38.3 µM), without a hit: at the highest dose activity change, negative = inhibition, actives largely listed as inhibitors; hit rate 0.28% among 200,000; AID 1379; also: % is scaled to controls: 0 for no effect and ±100 for the full control effect; nearly all actives have a fitted effect of over 60% in size
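Compound is pinned into ATP-containing buffer (10 uM ATP, imidazole pH 7.2, 7 mM MgCl2). Kinase-Glo luciferase reagent is then added. Light output is recorded following an 8-min room-temperature incubation.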
SMN2 splice up – SMN2 splice variant enhancement; AID 1458; hit rate 2.8% among 210,000; HEK293 SMN2-luciferase splicing reporter, luminescence, 30-36 h; Potency, µM (highest dose often 46.1 µM), inactives show top-dose activity change, positive = activation, actives largely listed as activators; also: % of control where 0% means no effect; nearly all actives have a fitted effect of over 55% in size
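qHTS luciferase splicing reporter: luminescence rises when SMN2 exon 7 is included in transfected HEK293 cells. Compound exposure lasted 30-36 h at 37C, with 4.5 mM final sodium butyrate as control, followed by a ONE-Glo read.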
NPC1 promoter act – activators of NPC1 promoter. Huh7 NPC1 promoter luciferase reporter, 24 h. Potency, µM (top dose mostly 9.22 µM), without a hit: top-dose activation, usual class: activators. hit rate 2.4% among 320,000; also: % of control where 0% means no effect; nearly all actives have a fitted effect of over 60% in size
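Luciferase expression driven by the NPC1 promoter was measured in stably transfected Huh7 cells after a 24 h compound incubation, using a luciferase reagent and a luminescence read.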
ELG1 genotoxic – genotoxicity induction in ELG1-luciferase HEK293T cells | HEK293T ELG1-luciferase reporter, luminescence, 16 h | Potency, µM (top dose mostly 46 µM), inactives show top-dose activity change, positive = activation, most hits filed as activators | hit rate 1.3% among 330,000; also: % of control where 0% means no effect; nearly all actives have a fitted effect of over 60% in size
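Reporter readout depends on ELG1 protein level, which increases with genetic stress. After 16 hr compound exposure at 37 °C, luciferase activity was quantified using ONE-Glo.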
* = called active by the depositor; ? = inconclusive; / = no result given; [ ] = dose if it differs, or a comment. Calls follow the shape of the dose curve; as a rule, active = well fitted curve in the direction sought with a large enough effect; inconclusive = small, poorly fitted or top-dose-only effect, or another doubt; inactive = no such curve, though single readings can be large; an effect the other way counts as inactive or inconclusive. Potency is read from the fitted curve at half-maximal effect.

SMILES | Rab9 promoter act | FLuc modulator | KinaseGlo FLuc | SMN2 splice up | NPC1 promoter act | ELG1 genotoxic
Cc1cc(C)cc(NC(=O)C(=O)NCC(c2cccnc2)N2CCOCC2)c1 (stereo not drawn) | / | -15% | / | / | / | /
CN(C)c1ccc(C(=S)Nc2ccccc2)cc1 | 1µM* | 1.5µM* | -3% | 26% | 2.8µM* | ?
O=C(O)c1ccc(Cl)c(S(=O)(=O)Nc2ccccc2F)c1 | / | / | 1% | / | / | /
O=C(Nc1ccc2nc(-c3ccc4nc[nH]c4c3)[nH]c2c1)c1cccs1 | -3% | 21µM* | 1% | -7% | -1% | -1%
COC(=O)c1cc2sc(Cl)cc2n1Cc1c(C)cc(C)cc1C | / | -3% | / | 12% | / | /
Clc1ccc(Nc2nc3cccnc3s2)cc1 | 2.5µM* | ? | 0% | 13µM* | 2.8µM* | ?
COc1ccc(C(=O)O)cc1S(=O)(=O)Nc1cccc(C(F)(F)F)c1 | -6% | 0% | 3% | 8% | -2% | -1%
Cc1csc2nc(CSc3nc4ccccc4o3)c(Br)n12 | 2.5µM* | 8.5µM* | -5% | ? | 3.5µM* | 2.9µM*
C=CCN1C(=O)c2ccc(C(=O)OCC(=O)N3CCN(c4ccccc4)CC3)cc2C1=O | -2% | 5% | / | / | -4% | -1%
Cc1ccccc1CN1CCCC(C(=O)Nc2ccccc2Oc2cccnc2)C1 (stereo not drawn) | -3% | 4% | / | / | 0% | -1%
CCC(=O)Nc1sc2c(c1C(=O)Nc1ccccc1C)CCC(C)C2 (stereo not drawn) | / | -2% | / | / | / | /
O=C(CCN1C(=O)/C(=C/C=C/c2ccccc2)SC1=S)Nc1cccnc1 | ? | 1.1µM* | 3% | ? | 25% | ?
O=C(O)c1ccc(NC2=C(Cl)C(=O)c3ccccc3C2=O)cc1 | -42% | ? | / | / | -33% | -16%
Cc1ccc(-n2nc(CO)c(C(=O)NCCCc3ccccc3)n2)cc1C | / | 5.4µM* | / | 16% | / | /
O=C(COc1ccc(Cl)cc1)Nc1ncccn1 | 16% | 19µM* | -6% | 8% | 13% | 21µM*
COC(=O)c1ccc(NC(=O)CSc2nc3ccccc3c(=O)[nH]2)cc1 | -1% | -5% | -2% | -15% | -3% | ?
CCC(C)c1ccc(NC(=O)C2CC2)cc1 (stereo not drawn) | 29% | 15µM* | 3% | 2% | 16% | ?
CCCNC(=O)c1csc(Nc2cccc3ccccc23)n1 | -3% | ? | / | / | -1% | -6%
COc1ccccc1/C=C1\S/C(=N/NC(=O)c2cccc(Br)c2)NC1=O | -3% | 9.5µM* | -1% | -18% | -1% | -13%
O=c1[nH]c2cc3ccccc3cc2nc1C(F)(F)F | 3% | -20% | 1% | -2% | 0% | -3%
N/C(=N\OC(=O)c1ccc(Cl)c(Cl)c1)c1cccnc1 | 10% | 8.5µM* | -4% | -3% | 13% | 11%
COCCn1c(C)cc(C(=O)CSc2nc3ccccc3o2)c1C | 0.35µM* | 1.3µM* | -3% | 7.9µM* | 0.63µM* | ?
CCOC(=O)N1CCC(N2Cc3cccc(C(=O)Nc4ccc(OC)c(OC)c4)c3C2=O)CC1 | 5% | 15µM* | -4% | -1% | 8% | -12%
CCCCN(CC)CCCNC(=O)Cn1nc(CC)n2c(cc3sccc32)c1=O | / | 6% | / | 14% | / | /
CC(=O)Oc1ccc(C(=O)Nc2cccc(C(=O)Nc3ccccc3C(=O)O)c2)cc1 | 2% | 11µM* | / | / | -3% | -6%
SMILES | Rab9 promoter act | FLuc modulator | KinaseGlo FLuc | SMN2 splice up | NPC1 promoter act | ELG1 genotoxic
CCOc1ccc(OCCCC(=O)N(CC)CC(=O)Nc2c(F)cccc2F)cc1 | 1% | -12% | / | / | -2% | -2%
O=C(CNC(=O)c1ccccn1)N/N=C/c1ccc2c(c1)OCO2 | -6% | ? | 5% | 13% | 2% | -11%
CCCc1cc(=O)[nH]c(SCC(=O)NC2(C#N)CCCCC2)n1 | -7% | 5% | / | / | -1% | 1%
Cc1ccc(C)c(OCCC(=O)OCC(=O)Nc2cccc(S(=O)(=O)N3CCCC3)c2)c1 | -1% | -1% | / | / | 0% | 4%
N/C(=N\OC(=O)COc1cc(Cl)c(Cl)cc1Cl)c1ccccn1 | 1.1µM* | 2.4µM* | -4% | 11µM* | 0.79µM* | ?
COc1cc2c(cc1NC(=O)COc1ccccc1OC)oc1ccccc12 | -4% | 3% | -3% | 6% | 13% | ?
CCOC(=O)c1ccc(N2C(=O)c3[nH]nc(-c4ccccc4)c3C2c2cccs2)cc1 (stereo not drawn) | / | -13% | / | -3% | / | /
Brc1ccc(-c2nc(-c3ccccc3)no2)o1 | 2.5µM* | 12µM* | -10% | 18µM* | 3.5µM* | 8.2µM*
Cc1noc(C)c1C(=O)N(CC(C)C)c1nc2ccccc2s1 | 5% | 2% | / | / | -5% | -9%
COc1cccc(C2=CC(c3ccccc3F)n3c(nc4ccccc43)N2)c1 (stereo not drawn) | / | 12µM* | / | / | / | /
CC(=O)c1ccc(N2C(=O)CC(N3CCN(S(=O)(=O)c4cc(C)ccc4C)CC3)C2=O)cc1 (stereo not drawn) | / | / | / | / | / | 4%
CN(C)c1ccc(N=Nc2ccccc2C(=O)OCC(=O)N(C)c2ccccc2)cc1 | 23% | 1.3µM* | -5% | ? | 24% | -2%
CCOc1ccccc1NC(=O)n1ncc2c(C)cccc21 | 2.5µM* | 7.6µM* | / | / | 4µM* | 4%
Cc1cccc(-c2nnc(SCc3ccccc3)o2)c1 | ? | 11µM* | -2% | ? | ? | ?
Cc1ccc(C)c(Cn2c(=O)cc(C)c3c(C)nn(-c4cccc(F)c4)c32)c1 | / | -4% | / | / | / | /
CCCC(=O)Nc1cccc(-c2nc3cc(C)c(C)cc3o2)c1C | / | 0.27µM* | / | ? | / | /
S=C(NCc1ccccc1)Nc1ccncc1 | -14% | 1% | / | / | -10% | 1%
N/C(=N\N=C\c1ccc2c(c1)OCO2)c1nonc1N | 0.32µM* | 0.95µM* | ? | 3.5µM* | 0.4µM* | ?
CNC(=S)N/N=C/c1ccc(-c2ccc(C(=O)O)cc2)o1 | 30% | 17µM* | / | / | ? | ?
CC(C)(C)C1CCC(=O)N(CCSc2ccccc2)CC1 (stereo not drawn) | 3.2µM* | 7.6µM* | / | / | 2.5µM* | ?
